JMJD2E inh: JMJD2E (human) inhibition; B2RXH2; JMJD2E catalytic domain, FDH-coupled NADH fluorescence (FDH is formaldehyde dehydrogenase); Potency, µM (highest dose often 57.1 µM), inactives show top-dose activity change, negative = inhibition, usual class: inhibitors; hit rate 1.6% among 230,000; active = well fitted inhibition curve with a large enough effect, not every such curve was filed as active; inconclusive = small, poorly fitted or top-dose-only effect, or another doubt; inactive = no such curve, though single readings can be large or run the other way;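 note: 0% = wells with enzyme and -100% = buffer wells without enzyme; nearly all actives have a fitted effect of over 50% in size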
Tau fluor counter: counter-screen for tau fibril formation inhibitors; tau K18 P301L Alexa594 fluorescence, heparin fibrillization; Potency, µM (titrated, usually from 57.7 µM), without a hit: at the top dose activity change, negative = decrease; hit rate 0.93% among 280,000; note: nearly all actives have a fitted effect of over 55% in size
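Human tau K18 P301L (15 uM unlabeled, 0.24 uM Alexa 594-labeled) in 100 mM sodium acetate pH 7 with 20 uM heparin, 6 hr at 37 C. ThT 30 uM added, 1 hr ambient; Alexa 594 FP and total fluorescence read at 555/632 nm.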
Tau fibril FP: inhibitors of human tau fibril formation | Potency, µM (top dose mostly 57.7 µM), for inactives: at the top dose activity, negative = inhibition, most hits filed as inhibitors | K18 P301L tau heparin fibrillization, Alexa594 FP, 6 h | P10636 | hit rate 0.39% among 280,000; note: nearly all actives have a fitted effect of over 55% in size
Target sequence (P10636 561-689 P618L limits assumed): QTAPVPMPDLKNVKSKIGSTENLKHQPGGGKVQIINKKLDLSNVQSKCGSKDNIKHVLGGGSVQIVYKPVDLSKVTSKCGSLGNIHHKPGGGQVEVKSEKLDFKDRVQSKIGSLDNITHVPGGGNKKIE
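Steps: dispense K18 P301L tau (15 uM plus 0.24 uM Alexa 594 tracer, final) in pH 7 sodium acetate; add compound; add heparin (20 uM final); incubate 6 hr, 37 C; add ThT (30 uM final); after 1 hr ambient, read FP.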
Tau ThT inhib: inhibitors of human tau fibril formation, thioflavin T binding; P10636; recombinant tau K18 P301L (four-repeat tau fragment), heparin-induced fibrillization, ThT fluorescence; Potency, µM (titrated, usually from 57.4 µM), inactives show at the highest dose activity, negative = inhibition, hits mostly inhibitors; hit rate 2.1% among 270,000; AID 1460; note: nearly all actives have a fitted effect of over 55% in size
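K18 P301L tau (15 uM + 0.24 uM Alexa 594-tagged), heparin 20 uM, NaOAc pH 7, 6 h 37 C; ThT 30 uM, 1 h RT, ex 450/em 510 nm.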
ALDH1A1 block: ALDH1A1 (human) enzyme inhibition | AID 1030 | hit rate 7.3% among 220,000 | Potency, µM (highest dose often 75.3 µM), without a hit: at the top dose activity, negative = inhibition, most hits filed as inhibitors | P00352 | Purified ALDH1A1, NADH fluorescence, propionaldehyde substrate; active = well fitted inhibition curve with a large enough effect, not every such curve was filed as active; inconclusive = small, poorly fitted or top-dose-only effect, or another doubt; inactive = no such curve, though single readings can be large or run the other way;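 note: plate controls were no enzyme wells and a reference inhibitor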
Target sequence (P00352 whole entry, looked up): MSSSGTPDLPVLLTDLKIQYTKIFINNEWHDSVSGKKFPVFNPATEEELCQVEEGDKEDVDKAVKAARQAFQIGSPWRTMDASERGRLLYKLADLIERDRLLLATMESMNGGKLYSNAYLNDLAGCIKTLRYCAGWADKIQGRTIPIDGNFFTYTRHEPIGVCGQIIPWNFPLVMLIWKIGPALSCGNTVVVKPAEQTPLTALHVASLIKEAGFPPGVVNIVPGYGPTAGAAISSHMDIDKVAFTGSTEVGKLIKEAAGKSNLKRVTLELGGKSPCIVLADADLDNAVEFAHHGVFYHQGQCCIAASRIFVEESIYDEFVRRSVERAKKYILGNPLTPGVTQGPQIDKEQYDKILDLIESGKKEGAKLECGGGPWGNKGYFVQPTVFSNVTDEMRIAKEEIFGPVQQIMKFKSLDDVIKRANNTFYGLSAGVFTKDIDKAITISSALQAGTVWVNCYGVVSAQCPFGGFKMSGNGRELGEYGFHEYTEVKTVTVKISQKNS
HPGD block: blocks human HPGD enzyme activity. P15428. purified HPGD, NADH fluorescence kinetic, PGE2 substrate. Potency, µM, for inactives: at the highest dose activity change, negative = inhibition, hits mostly inhibitors. hit rate 4.3% among 150,000. AID 894; active = well fitted inhibition curve with a large enough effect, not every such curve was filed as active; inconclusive = small, poorly fitted or top-dose-only effect, or another doubt; inactive = no such curve, though single readings can be large or run the other way
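NADH formation kinetics: reaction with 30 uM PGE2 and 1 mM NAD+ (final), 20 nM enzyme, Tris-HCl pH 8 with Tween 20, after 15 min compound preincubation at room temperature. Fluorescence change, last versus first of five reads.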
Active calls of the source: *; ? = inconclusive; / = no result given; [ ] = dose if it differs, or a comment. A selection: hits, their analogues and other compounds. The true share with any hit is near 9.9%. Unless noted, calls come from the whole dose curve; as a rule, active = well fitted curve in the direction sought with a large enough effect; inconclusive = small, poorly fitted or top-dose-only effect, or another doubt; inactive = no such curve, though single readings can be large; an effect the other way counts as inactive or inconclusive. Unless noted, % is set by controls: 0 for no effect and ±100 for the full control effect; potency is the fitted concentration of half-maximal effect.

SMILES | JMJD2E inh | Tau fluor counter | Tau fibril FP | Tau ThT inhib | ALDH1A1 block | HPGD block
Cc1ccc(O)c(C(=O)c2cnc3c(c2)COc2ccccc2-3)c1 | 1% | 8% | 6% | 13% | ? | 13µM*
CC1Cc2cc(S(=O)(=O)CCC(=O)Nc3ccc(F)cc3Cl)ccc2N1C(=O)C1CC1 (centres undefined) | / | -5% | -2% | 4% | / | /
O=C(NCc1ccccc1)c1ccc(CNS(=O)(=O)c2ccc(Br)cc2)cc1 | / | -9% | -12% | 2% | / | /
COc1cc2c(cc1NC(=O)CSc1nc3cc(Cl)ccc3s1)oc1ccccc12 | -7% | -12% | -3% | -12% | -6% | -10%
NC(=NCc1ccc(Cl)cc1Cl)NC(=O)c1nc(Cl)c(N)nc1N | / | -26% | 7% | ? | ? | /
O=C1OC(c2ccc(F)cc2)=C/C1=C\c1ccc([N+](=O)[O-])o1 | ? | ? | ? | 16µM* | 20µM* | /
COc1cc(/C=C(/NC(=O)c2ccccc2)C(=O)Nc2ccccc2)c([N+](=O)[O-])cc1OC | 0% | -13% | 5% | -10% | -15% | -3%
O=C(/C=C/Nc1cccc([N+](=O)[O-])c1)c1cccs1 | -6% | ? | 3% | 4.5µM* | 14µM* | -5%
CCOC(=O)Cn1c(=O)n(Cc2ccco2)c(=O)c2ccc(C(=O)NC3CCCC3)cc21 | 5% | -15% | -8% | -13% | 7.9µM* | -4%
O=C(Nc1ccccn1)c1ccc2nc(-c3ccccc3)c(-c3ccccc3)nc2c1 | ? | -11% | -5% | -6% | 11µM* | /
COc1cc(NCCC(=O)c2cccs2)c(OC)cc1Cl | -11% | -21% | 13% | ? | 1.4µM* | /
COc1ccc(C)cc1Nc1nc2c(S(=O)(=O)c3cccc(Cl)c3)nnn2c2ccsc12 | / | -5% | -1% | 7% | / | /
CC(=O)c1sc(Nc2ccccn2)nc1C | -10% | -9% | 1% | -3% | 20µM* | -17%
Cc1ccc(-c2cn3c(n2)sc2cc(C(=O)NC4CCCCCC4)ccc23)c(C)c1 | / | ? | 6% | -8% | / | /
S=c1[nH]nc(CSCCOc2ccccc2)o1 | -27% | -3% | -1% | -7% | 20µM* | /
CCN(CC)c1ccc(NC(=O)CSc2nc(C)cc(=O)[nH]2)cc1 | -3% | -4% | 0% | -16% | 10% | -2%
O=c1cc(-c2cccs2)oc2ccc(Cl)cc12 | -23% | -7% | 3% | -12% | ? | /
COc1ccc(-n2c(=O)cnc3cnc(Oc4cccc(Cl)c4)nc32)cc1 | / | / | / | / | ? | -7%
Cc1ccc2ncccc2c1NS(=O)(=O)c1ccccc1 | -21% | -9% | 1% | -11% | 32µM* | -7%
O=C(O)c1ccccc1C(=O)N1CCN(c2cccc(Cl)c2)CC1 | 3% | -1% | -4% | -8% | ? | -8%
COc1ccc(-n2c(Cc3cccn3C)nnc2SCC(=O)Nc2ccc(C(C)=O)cc2)cc1 | -20% | -19% | ? | -4% | 8.9µM* | -21%
Cc1ccc(C#N)cc1 | / | / | / | / | 32µM* | 3%
COCCn1c(C)cc(C2=NNC(=Nc3ccccc3)SC2)c1C | -26% | -29% | -15% | ? | ? | -15%
CC(=O)N1CCc2cc(C(=O)CN3CCC(C)CC3)ccc21 | -6% | -8% | 0% | -17% | 20µM* | ?
c1ccc(N2CCN(Cc3nnnn3C3CCCCC3)CC2)cc1 | 3% | 3% | 3% | 1% | 28µM* | -7%
SMILES | JMJD2E inh | Tau fluor counter | Tau fibril FP | Tau ThT inhib | ALDH1A1 block | HPGD block
O=C(CCCOc1ccccc1)NCCc1ccccc1 | 5% | -15% | -9% | -13% | 4% | /
O=C(C1CC1c1ccccc1)N1CCN(c2cccc(Cl)c2)CC1 (centres undefined) | -2% | -18% | -1% | ? | 20µM* | -7%
COc1ccc(CC(=O)O)cc1O | 9% | 3% | 6% | 3% | 2% | /
CCOc1ccc(NC(=S)NC(=O)/C=C/c2ccc(C)cc2)c([N+](=O)[O-])c1 | -4% | -2% | 6% | -6% | ? | ?
COc1cc(C)c(CNc2cc(C)cc(C)c2)cc1C | 6% | -26% | -4% | ? | -6% | -28%
O=C(CSCc1ccc([N+](=O)[O-])cc1)NC1CCCCCC1 | 0% | -6% | 16% | -6% | 25µM* | /
COc1ccc(C2c3c(oc4ccc(C)cc4c3=O)C(=O)N2CCCN2CCOCC2)cc1OC (centres undefined) | / | 5% | -5% | 8% | / | /
O=C(O)c1ccc(N/N=C/C2=C(N3CCOCC3)C(=C\c3ccccc3)/CC2)cc1 | ? | ? | 2% | ? | / | /
Cc1ccc(C(=O)NCCSC(C)(C)C)cc1 | 7% | -16% | -5% | -13% | 6% | -23%
CN(c1ccccc1C(=O)Nc1ccc(S(=O)(=O)N2CCCCC2)cc1)S(C)(=O)=O | -1% | -3% | 1% | 13% | -4% | 4%
CC(C)N(C(=O)CN(C#N)c1nc(N(C)C)nc(N(C)C)n1)c1ccccc1 | -3% | 9% | 1% | 18% | 8.9µM* | -6%
C#CCOCCOCCOCCNc1nc(N2CCN(C(=O)Cn3cc(CC(C)O)nn3)CC2)nc(N2CCN(C(=O)[C@H](C)n3cc(CCCN=C(N)N)nn3)CC2)n1 (some centres undefined) | -27% | -9% | -7% | -7% | 2% | 3%
CCOCCCNC(=O)c1ccc(-n2c(-c3ccccc3)cc3c2CCC(C)C3)cc1 (centres undefined) | / | ? | 5µM* | 10% | / | /
CCOC(=O)c1nnc2c(-c3ccc(Cl)cc3)c(C)nn2c1C | / | -26% | 3% | 7.9µM* | / | /
CCOC(=O)c1c(C)c(C(=O)NCCOC)c(C)n1CC | 8% | 4% | -8% | 3% | 0% | 8.9µM*
CCOC(=O)c1c(S(=O)(=O)N2CCC(C(=O)Nc3ncccc3C)CC2)c(C)n(C)c1C | / | -4% | 1% | 4% | / | /
C[C@H](CO)NC(=O)[C@H](C)[C@@H]1C[C@@]1(C)[C@@H](NC(=O)OCc1ccccc1)c1ccccc1 | -7% | -10% | -14% | -4% | 0% | -20%
Cc1ccc(C2C(C(=O)c3ccco3)=C(O)C(=O)N2c2ncccn2)cc1 (centres undefined) | -5% | -10% | 0% | -13% | 7% | /
CCOc1ccc(N2C(=O)CC(N3CCN(C(=O)CN4CCCC4)CC3)C2=O)cc1 (centres undefined) | -6% | 0% | 0% | -17% | 16µM* | -7%
Cc1ccc2cc(CN(C(=O)c3ccco3)c3ccccc3C)c(=O)[nH]c2c1 | ? | 0% | -5% | -7% | 4.5µM* | -24%
Cc1cc(N2CCCCC2)nc2ccc(NC(=O)/C=C/c3ccccc3Cl)cc12 | / | 10µM*[quencher] | 10% | 4.5µM* | / | /
Cn1cccc1C(C#N)(CC#N)c1cccc(F)c1C#N (centres undefined) | 9% | 3% | 7% | 0% | 9% | /
CCOC(=O)c1[nH]c(C)c(C(=O)OCC(=O)N2CC(=O)Nc3ccccc32)c1C | -1% | -5% | 1% | -1% | -15% | 16µM*

Screening results deposited in PubChem BioAssay by National Center for Advancing Translational Sciences (NCATS).
